# According to ChEMBL document CHEMBL5606460, “ASAP - DENV-2 NS2B-NS3 protease fluorescence single point” (2024):
# The whole screen tested about 2,000 compounds, of which about 110 (5.5%) showed an effect of 50% or more. The sample holds strong results, similar compounds and a random draw of the others, so the mix is not that of the screen.
# Biological target: Genome polyprotein (dengue virus type 2) (UniProt P29990)
# [1] = Thailand/16681/1984, Concentration 25.0 uM, Number of replicates 1.0
smiles,measurement,setting,value
Cc1cc(CO)c2cccc(NC(=O)CN3CCOCC3)c2n1,inhibition,"Thailand/16681/1984, Concentration 49.95 uM, Number of replicates 2.0, Standard deviation 2.1720644748171827 %",8.27%
same,inhibition,"Thailand/16681/1984, Concentration 99.9 uM, Number of replicates 2.0, Standard deviation 1.8504772771832996 %",15.1%
CS(=O)(=O)N1CCC(C(=O)Nc2nc3c(F)cccc3s2)CC1,inhibition,"Thailand/16681/1984, Concentration 49.5 uM, Number of replicates 2.0, Standard deviation 0.96531236791799 %",0.796%
same,inhibition,"Thailand/16681/1984, Concentration 99.01 uM, Number of replicates 2.0, Standard deviation 0.9471689504241718 %",0.997%
same,inhibition,"Thailand/16681/1984, Concentration 198.0 uM, Number of replicates 2.0, Standard deviation 0.2746253667085591 %",0.83%
NCc1cccc(NC(=O)[C@H]2CCN(C(=O)OCc3ccccc3)C2)c1,inhibition,"Thailand/16681/1984, Concentration 49.5 uM, Number of replicates 2.0, Standard deviation 1.9221944810499825 %",-1.99%
same,inhibition,"Thailand/16681/1984, Concentration 99.01 uM, Number of replicates 2.0, Standard deviation 1.6664051520702452 %",-1.6%
same,inhibition,"Thailand/16681/1984, Concentration 198.0 uM, Number of replicates 2.0, Standard deviation 2.955416090340052 %",-1.98%
O=Cc1ccc(N2CCC(C(=O)N[C@H]3CCOc4ccc(F)cc43)CC2)cc1,inhibition,[1],15.7%
COc1cc(Cc2cnn(-c3ccc(F)cc3)c2)nc(N2CCNCC2)n1,inhibition,"Thailand/16681/1984, Concentration 49.5 uM, Number of replicates 2.0, Standard deviation 0.031215136118926425 %",0.871%
same,inhibition,"Thailand/16681/1984, Concentration 99.01 uM, Number of replicates 2.0, Standard deviation 1.7579341775024742 %",1.83%
same,inhibition,"Thailand/16681/1984, Concentration 198.0 uM, Number of replicates 2.0, Standard deviation 1.6450393762001025 %",5.51%
O=C(O)c1ccn(C2CCN(Cc3c[nH]c4ccccc34)CC2)n1,inhibition,"Thailand/16681/1984, Concentration 49.5 uM, Number of replicates 2.0, Standard deviation 2.1869842063089484 %",-2.55%
same,inhibition,"Thailand/16681/1984, Concentration 99.01 uM, Number of replicates 2.0, Standard deviation 2.684345636447637 %",-2.42%
same,inhibition,"Thailand/16681/1984, Concentration 198.0 uM, Number of replicates 2.0, Standard deviation 2.4976754742252494 %",-2.46%
Cc1cnc(NC(=O)C2CCN(c3ccc(C=O)cc3)CC2)c([N+](=O)[O-])c1,inhibition,[1],14.4%
Cc1cc(CO)c2cccc(Cc3cccc(NC(=O)Cc4c[nH]c5ccccc45)c3)c2n1,inhibition,"Thailand/16681/1984, Concentration 49.95 uM, Number of replicates 2.0, Standard deviation 0.8412168519630298 %",-0.469%
same,inhibition,"Thailand/16681/1984, Concentration 99.9 uM, Number of replicates 2.0, Standard deviation 1.20193607081355 %",3.26%
Cc1cc(CO)c2cccc(Cc3ccccc3NC(=O)C[C@H]3CCCN3)c2n1,inhibition,"Thailand/16681/1984, Concentration 49.95 uM, Number of replicates 2.0, Standard deviation 2.3110961437297597 %",-1.74%
same,inhibition,"Thailand/16681/1984, Concentration 99.9 uM, Number of replicates 1.0",-1.01%
Cc1cnccc1NC(=O)c1cncc(S(C)(=O)=O)c1,inhibition,"Thailand/16681/1984, Concentration 49.5 uM, Number of replicates 2.0, Standard deviation 0.09362930826064811 %",1.61%
same,inhibition,"Thailand/16681/1984, Concentration 99.01 uM, Number of replicates 2.0, Standard deviation 0.10343333957385824 %",2.02%
same,inhibition,"Thailand/16681/1984, Concentration 198.0 uM, Number of replicates 2.0, Standard deviation 0.39657621920361824 %",2.99%
COc1cc(CC(=O)NCc2cccnc2)nc(N2CCNCC2)n1,inhibition,"Thailand/16681/1984, Concentration 49.5 uM, Number of replicates 2.0, Standard deviation 1.473545535483215 %",-5.12%
same,inhibition,"Thailand/16681/1984, Concentration 99.01 uM, Number of replicates 2.0, Standard deviation 1.7989399422367844 %",-4.77%
same,inhibition,"Thailand/16681/1984, Concentration 198.0 uM, Number of replicates 2.0, Standard deviation 1.3802101593440819 %",-3.61%
CNC(=O)c1cnncc1NS(=O)(=O)c1ccc(Oc2ccccc2Cl)cc1,inhibition,"Thailand/16681/1984, Concentration 49.5 uM, Number of replicates 2.0, Standard deviation 2.9688082409176766 %",2.22%
same,inhibition,"Thailand/16681/1984, Concentration 99.01 uM, Number of replicates 2.0, Standard deviation 2.2862743420867915 %",7.71%
same,inhibition,"Thailand/16681/1984, Concentration 198.0 uM, Number of replicates 2.0, Standard deviation 2.701916446857586 %",19.5%
